Screens: PubChem, National Center for Advancing Translational Sciences (NCATS)
Compounds with a hit are over-represented: about 12% of the library has one in this group of screens.
HP1b chromo inh – inhibitors of HP1-beta chromodomain binding to methylated histone tails | Potency, µM (highest dose often 114 µM), inactives show at the highest dose activity change, negative = inhibition, actives largely listed as inhibitors | AID 540317 | AlphaScreen HP1-beta / biotin-H3K9me3 peptide binding | 390,000 compounds, 0.56% hits | P83916; note: nearly all actives have a fitted effect of over 70% in size
Target sequence (P83916 whole entry, looked up): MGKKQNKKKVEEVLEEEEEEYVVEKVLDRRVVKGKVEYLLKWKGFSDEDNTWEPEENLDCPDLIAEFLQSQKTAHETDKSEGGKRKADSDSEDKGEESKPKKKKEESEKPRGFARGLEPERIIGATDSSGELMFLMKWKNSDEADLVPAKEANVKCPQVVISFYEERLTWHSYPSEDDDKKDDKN
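Compound inhibition of the preformed complex between 50 nM HP1-beta and 50 nM biotinylated H3K9me3 peptide was read by AlphaScreen. Buffer was PBS pH 7.4 with 0.01% Tween-20. Incubations ran 30 min at room temperature, with 10 ug/mL donor/acceptor beads.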
G9a inh – blocks human histone lysine methyltransferase G9a; Potency, µM (doses to about 102 µM), without a hit: at the top dose activity, negative = inhibition, most hits filed as inhibitors; G9a H3K9 monomethylation, AlphaScreen, 2 h; 350,000 compounds, 8.8% hits; Q96KQ7; note: % is set by controls: 0 for no effect and ±100 for the full control effect; nearly all actives have a fitted effect of over 75% in size
Target sequence (Q96KQ7 913-1193 limits assumed): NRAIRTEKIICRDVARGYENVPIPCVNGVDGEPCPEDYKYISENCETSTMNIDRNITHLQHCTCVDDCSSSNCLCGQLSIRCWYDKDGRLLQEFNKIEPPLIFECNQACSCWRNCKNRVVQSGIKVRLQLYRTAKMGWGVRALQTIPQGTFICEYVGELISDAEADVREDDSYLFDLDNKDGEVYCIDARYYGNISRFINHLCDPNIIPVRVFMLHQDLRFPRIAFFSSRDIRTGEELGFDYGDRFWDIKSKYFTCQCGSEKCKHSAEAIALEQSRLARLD
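Compounds were preincubated with 20 nM G9a for 15 min, after which biotinylated H3K9 peptide (500 nM) and SAM (20 uM) started a 2 h room-temperature reaction. Monomethylated product was quantified by antibody-based AlphaScreen chemiluminescence.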
BAZ2B inh – inhibitors of human BAZ2B bromodomain | Q9UIF8 | AlphaScreen BAZ2B-H3K14Ac peptide displacement | Potency, µM (series often up to 114 µM), inactives show top-dose activity change, negative = inhibition, most hits filed as inhibitors | 360,000 compounds, 4.4% hits; note: % is set by controls: 0 for no effect and ±100 for the full control effect; nearly all actives have a fitted effect of over 60% in size
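AlphaScreen luminescence quantifies BAZ2B engagement of H3K14Ac peptide; the protein and biotinylated peptide are both at 50 nM final, buffer PBS pH 7.4 with 0.01% Tween-20, all steps at room temperature.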
L3MBTL1 inh – inhibitors of human L3MBTL1; Q9Y468; Potency, µM (titrated, usually from 57.1 µM), for inactives: at the highest dose activity, negative = inhibition, most hits filed as inhibitors; 230,000 compounds, 0.66% hits; AlphaScreen L3MBTL1–H3K9me1 peptide binding; note: % is set by controls: 0 for no effect and ±100 for the full control effect; nearly all actives have a fitted effect of over 60% in size
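First, the protein-peptide complex forms for 30 min at room temperature (L3MBTL1 50 nM, biotinylated H3K9me1 peptide 75 nM). Next, compounds are pin-transferred and incubated 30 min. Finally, AlphaScreen beads are added and read after 30 min.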
Sfp PPTase inh – inhibitors of Bacillus subtilis Sfp phosphopantetheinyl transferase | Q9F4F7 | Biochemical Sfp PPTase activity, qHTS | Potency, µM, without a hit: largest response in the series, negative = inhibition, most hits filed as inhibitors | 310,000 compounds, 3.5% hits | AID 1490;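 note: the enzyme is Sfp with the accession as filed and its product quenches rhodamine fluorescence; 0% = enzyme reaction without inhibitor and -100% = no enzyme wells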
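Fluorescence-quenching assay with 15 nM Sfp, 5 uM rhodamine-CoA and 12.5 uM BHQ-2-labelled ybbR peptide in pH 7.6 Hepes/MgCl2 buffer. Enzyme was pre-incubated with compound for 15 min at room temperature. Rate was taken from the 30-min fluorescence change (525/598 nm).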
JMJD2A Tudor inh – blocks the human JMJD2A Tudor domain; AlphaScreen JMJD2A-Tudor / H3K4me3 peptide binding; Potency, µM (highest dose often 114 µM), for inactives: top-dose activity change, negative = inhibition, usual class: inhibitors; 390,000 compounds, 4.4% hits; note: % is set by controls: 0 for no effect and ±100 for the full control effect; nearly all actives have a fitted effect of over 50% in size
Numbers without * were called inactive; u = inconclusive; x = no result shown; ! = not active in a repeat; [ ] = remark or other dose. Calls come from the whole dose curve; as a rule, active = well fitted curve in the direction sought with a large enough effect; inconclusive = small, poorly fitted or top-dose-only effect, or another doubt; inactive = no such curve, though single readings can be large; an effect the other way counts as inactive or inconclusive. Potency is the fitted concentration of half-maximal effect.

SMILES	HP1b chromo inh	G9a inh	BAZ2B inh	L3MBTL1 inh	Sfp PPTase inh	JMJD2A Tudor inh
O=C(COC(=O)c1cccnc1Cl)NCCc1ccc(F)cc1	46%	x	x	4%	x	0%
Cc1ccccc1CN1CCNCC1	43%	x	-21%	5%	1%	-3%
O=C(CN1CCCCC1)c1ccccc1Cl	38%	1.6µM*	-1%	4%	-18%	-23%
O=c1[nH]c(O)c(/C=C2/C=CC(c3cc(Cl)ccc3Cl)=N2)c(=O)[nH]1	28%	50µM*	u	x	-20%	u
COc1ccc(/C=C/C(=O)c2c(O)n(CCC3=CCCCC3)c(=O)[nH]c2=O)cc1	31%	13%[59 µM]	0%	8%	14%	-32%
O=C1NC(c2cccnc2)Nc2sc3c(c21)CCCC3 (stereo unspecified)	49%	u	9%	6%	-23%	-26%
OC[C@@H]1[C@@H](O)[C@H](O)[C@H]2[C@@H](O)CCN21	x	x	x	x	0%	x
Cc1nc(C(=O)O)nn1-c1ccc([N+](=O)[O-])cc1	19%	50µM*	u	8%	21%	5%
Cc1ccc(-n2c(O)c(/C=C3/C(c4ccccc4)=Nc4ccccc43)c(=O)[nH]c2=O)cc1	-31%	35µM*	u	-9%	-24%	u
C[C@H](CO)N1C[C@H](C)[C@@H](CN(C)Cc2ccc(-c3ccccc3)cc2)Oc2c(NC(=O)c3ccncc3)cccc2C1=O	3%	x	x	-5%	x	u
CCc1ccc(N2C(=O)NC(=O)/C(=C\c3cc(C)n(-c4cc(C(=O)O)cc(C(=O)O)c4)c3C)C2=O)cc1	-14%[57 µM]	35µM*	71µM*	x	-7%	50µM*
CC12CCCCC1(O)[N+](=O)C1=C(CCCC1)N2[O-] (stereo unspecified)	24%	u	u	-20%	u	-11%[57.1 µM]
CCCCC(=O)C1C(=O)NC(=O)NC1=O	21%	-11%[59 µM]	-30%	-6%	-7%	56µM*
CCOC(=O)CC(NC(=O)C(Cc1ccc(N(CCCl)CCCl)cc1)NC(C)=O)C(=O)OCC (stereo unspecified)	u	x	20µM*	-6%	79µM*	13µM*
COc1cc(OC)c(OC)cc1CNCCc1ccc2c(c1)OCO2	-25%	28µM*	u	0%	-3%	32µM*
c1ccc2sc(C3(N4CCCCC4)CCCCC3)cc2c1	x	8.9µM*!	x	x	-8%	x
O=C(Nc1ccccc1)c1ccccc1I	x	x	x	x	-14%	x
COc1ccc(CCNC(=O)CCn2c(=O)c3ccccc3n(Cc3ccc(Cl)cc3)c2=O)cc1OC	58%	5%[59 µM]	9%	x	x	1%
CCCCOc1ccc(Cn2c(=O)oc3ccccc32)cc1	84%	16%	-8%	x	2%	-5%
COc1ccc(CC2C(=O)N(c3ccccc3)C(=O)N(c3ccccc3)C2=O)c(OC)c1	30%	45µM*	-5%	x	-1%	-19%
CCN(CC)c1ccc(CN2CC=C(c3ccc(F)cc3)CC2)cc1	45µM*	45µM*	79µM*	x	5%	50µM*
CCCCCCn1c(O)c(C=NC2CCCCC2N)c(=O)[nH]c1=O (stereo unspecified)	14%	-2%	-31%	-2%	7%	u
C=CCN1C(=O)/C(=C\c2ccc(N3CCOCC3)o2)C(=O)NC1=S	1%	8.9µM*	1%	-7%	56µM*	-9%
COc1ccc2c(c1)NP(=S)(c1ccccc1)N2C (stereo unspecified)	35µM*	x	x	x	x	50µM*
O=C(NC(Cc1ccccc1)C(=O)N1CCC2(CC1)OCCO2)C1CCCCC1 (stereo unspecified)	10%	x	u	3%	2%	-5%
SMILES	HP1b chromo inh	G9a inh	BAZ2B inh	L3MBTL1 inh	Sfp PPTase inh	JMJD2A Tudor inh
Cn1c(O)c(C=NC(CC(N)=O)C(=O)O)c(=O)n(C)c1=O (stereo unspecified)	x	u	-2%	5%	15%	x
CC1Oc2cc3c(-c4c(O)cc(O)c5c(O)c6c(cc45)OC(C)C(C)C6=O)c(O)cc(O)c3c(O)c2C(=O)C1C (stereo unspecified)	u	13µM*	32µM*	2µM*	15%	45µM*
CC(=O)Nc1ccc(N=Cc2c(O)n(Cc3ccco3)c(=O)[nH]c2=O)cc1	37%	50µM*	-27%	-15%	-14%	-25%
NC(=O)c1cn(C2OC(CO)C(O)C2O)c2ncnc(N)c12 (stereo unspecified)	18%	u	-26%	-1%	6%	u
O=C(C(=O)N1CCOCC1)c1cn(Cc2c(F)cccc2Cl)c2ccccc12	32%	-5%	-7%	x	-5%	6%
CC(=O)OC1CCC23C(=O)OC45CCC(C6=CC(=O)OC6)C4(C)CCC2C5CCC3(O)C1 (stereo unspecified)	x	-31%[2.33 µM]	x	x	5%	x
O=C=NCCCCN=C=O	x	x	x	x	8%	x
CCC(C)n1c(O)c(/C=N/NC(=O)c2ccncc2)c(=O)[nH]c1=S (stereo unspecified)	48%	22%[59 µM]	56µM*	-9%	11%	u
C[C@H]1CC[C@H]2NCCN[C@H]2C1	21%	x	1%	49%	100µM*	-6%
CN1CCC(c2c[nH]c3ccccc23)C1 (stereo unspecified)	13%	-39%[59 µM]	-27%	x	-3%	-15%
COc1ccc(NC2CC(=O)N(C(C)C)C2=O)cc1 (stereo unspecified)	27%	22µM*	-27%	-6%	6%	-20%
CCn1cc(C(=O)N[C@@H](C)C(=O)OC)c(=O)c2cc3c(cc21)OCO3	48%	43%	3%	x	2%	-2%
O=C1NC(=O)N(CCNc2ncc(C(F)(F)F)cc2Cl)C(=O)C1Cc1ccc(Cl)cc1 (stereo unspecified)	20%	50µM*	-15%	-1%	u	-8%
NC(N)=Nc1ccc2[nH]c3c(c2c1)C[C@]1(O)[C@@H]2Cc4ccc(O)c5c4[C@]1(CCN2CC1CC1)[C@@H]3O5	x	x	x	x	-22%	x
Cn1c(=O)oc2cc(NC(=O)CCl)ccc21	54%	-6%[12.7 µM]	2%	x	10%	-15%
Cc1ccccc1-n1nc(C)c2c1NC(=O)CSC2c1ccc(Cl)cc1 (stereo unspecified)	-10%	13µM*	u	x	x	-30%
COC(=O)C(O)(c1ccc(NC(=O)c2ccccc2)cc1)C(F)(F)F (stereo unspecified)	36%	8%	-1%	7%	-26%	2%
